Assay results as given in PubChem BioAssay AID1159580 (chemical genetic matrix, 2015).
The whole screen tested about 5,500 compounds, of which about 2,000 (36%) were called active. Not shown: some 18% with an inconclusive outcome. No stated cut-off is given here; in the data, active means normalized growth mostly below about 0.91 (no sharp cut-off); inconclusive means no clear call, values can overlap the other calls; inactive means mostly above about 0.92. This is one part of the list.

Assay: chemical genetic growth profiling, strain panel (AID 1159580);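 further: tested at 20 µM; growth read once vehicle control cultures reached saturation at 30 °C; 1 = growth at the plate median or of vehicle wells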
Settings: growth OD

Measured: normalized growth

NC(=O)NO
inactive: S. cerevisiae deletion strains, locus YJR066W, strain TOR1, stronger effect = lower value 0.931 | S. cerevisiae deletion strains, locus YKL009W, strain mrt4, stronger effect = lower value 0.998 | S. cerevisiae deletion strains, locus YKL068W, stronger effect = lower value 0.997 | S. cerevisiae deletion strains, locus YKL085W, strain MDH1 (second series), stronger effect = lower value 0.989 | S. cerevisiae deletion strains, locus YKL085W, strain MDH1, stronger effect = lower value 0.989 | S. cerevisiae deletion strains, locus YKL160W, strain elf1, stronger effect = lower value 1.03 | S. cerevisiae deletion strains, locus YKL190W, strain CNB1, stronger effect = lower value 1.01 | S. cerevisiae deletion strains, locus YKR001C, strain vps1, stronger effect = lower value 0.992 | S. cerevisiae deletion strains, locus YKR026C, strain gcn3, stronger effect = lower value 1.02 | S. cerevisiae deletion strains, locus YKR091W, strain srl3, stronger effect = lower value 1.01 | S. cerevisiae deletion strains, locus YLL001W, strain dnm1, stronger effect = lower value 1.01 | S. cerevisiae deletion strains, locus YLL026W, stronger effect = lower value 1.02 | S. cerevisiae deletion strains, locus YLL041C, strain sdh2, stronger effect = lower value 1.02 | S. cerevisiae deletion strains, locus YLR027C, strain aat2, stronger effect = lower value 1.03 | S. cerevisiae deletion strains, locus YLR039C, strain RIC1, stronger effect = lower value 1 | S. cerevisiae deletion strains, locus YLR058C, strain SHM2, stronger effect = lower value 1.01 | S. cerevisiae deletion strains, locus YLR102C, strain apc9, stronger effect = lower value 1 | S. cerevisiae deletion strains, locus YLR113W, strain HOG1, stronger effect = lower value 0.951 | S. cerevisiae deletion strains, locus YLR221C, strain rsa3, stronger effect = lower value 1.01 | S. cerevisiae deletion strains, locus YLR258W, strain gsy2, stronger effect = lower value 1.02 | S. cerevisiae deletion strains, locus YLR262C, strain YPT6 (second series), stronger effect = lower value 1 | S. cerevisiae deletion strains, locus YLR262C, strain YPT6, stronger effect = lower value 0.993 | S. cerevisiae deletion strains, locus YLR268W, strain sec22, stronger effect = lower value 0.998 | S. cerevisiae deletion strains, locus YLR320W, strain mms22, stronger effect = lower value 1.02 | S. cerevisiae deletion strains, locus YLR330W, strain CHS5, stronger effect = lower value 1.01 | S. cerevisiae deletion strains, locus YLR342W, strain FKS1 (second series), stronger effect = lower value 1 | S. cerevisiae deletion strains, locus YLR342W, strain FKS1, stronger effect = lower value 1.02 | S. cerevisiae deletion strains, locus YLR357W, strain rsc2, stronger effect = lower value 0.994 | S. cerevisiae deletion strains, locus YLR370C, strain arc18, stronger effect = lower value 1.03 | S. cerevisiae deletion strains, locus YLR371W, strain rom2, stronger effect = lower value 0.997 | S. cerevisiae deletion strains, locus YLR384C, strain iki3, stronger effect = lower value 1.02 | S. cerevisiae deletion strains, locus YLR418C, strain cdc73, stronger effect = lower value 0.97 | S. cerevisiae deletion strains, locus YML016C, strain PPZ1, stronger effect = lower value 1 | S. cerevisiae deletion strains, locus YML032C, strain rad52, stronger effect = lower value 0.984 | S. cerevisiae deletion strains, locus YML120C, strain ndi1, stronger effect = lower value 0.997 | S. cerevisiae deletion strains, locus YML124C, strain tub3, stronger effect = lower value 0.993 | S. cerevisiae deletion strains, locus YMR058W, strain fet3, stronger effect = lower value 1.06 | S. cerevisiae deletion strains, locus YMR078C, strain ctf18, stronger effect = lower value 0.999 | S. cerevisiae deletion strains, locus YMR125W, strain sto1, stronger effect = lower value 1.02 | S. cerevisiae deletion strains, locus YMR129W, stronger effect = lower value 1.02 | S. cerevisiae deletion strains, locus YMR205C, strain PFK2, stronger effect = lower value 1.03 | S. cerevisiae deletion strains, locus YMR223W, strain ubp8, stronger effect = lower value 0.994 | S. cerevisiae deletion strains, locus YMR231W, strain pep5, stronger effect = lower value 1.03 | S. cerevisiae deletion strains, locus YMR263W, strain SAP30, stronger effect = lower value 1.01 | S. cerevisiae deletion strains, locus YMR307W, strain GAS1, stronger effect = lower value 1.03 | S. cerevisiae deletion strains, locus YNL067W, strain RPL9B, stronger effect = lower value 1 | S. cerevisiae deletion strains, locus YNL071W, strain lat1, stronger effect = lower value 1.02 | S. cerevisiae deletion strains, locus YNL128W, strain TEP1, stronger effect = lower value 1.02 | S. cerevisiae deletion strains, locus YNL153C, strain GIM3, stronger effect = lower value 0.994 | S. cerevisiae deletion strains, locus YNL183C, strain NPR1, stronger effect = lower value 0.945 | S. cerevisiae deletion strains, locus YNL209W, strain ssb2, stronger effect = lower value 1.02 | S. cerevisiae deletion strains, locus YNL224C, strain SQS1, stronger effect = lower value 0.99 | S. cerevisiae deletion strains, locus YNL233W, strain BNI4, stronger effect = lower value 1.01 | S. cerevisiae deletion strains, locus YNL248C, strain rpa49, stronger effect = lower value 1.03 | S. cerevisiae deletion strains, locus YNL250W, strain rad50, stronger effect = lower value 0.996 | S. cerevisiae deletion strains, locus YNL271C, strain bni1, stronger effect = lower value 0.999 | S. cerevisiae deletion strains, locus YNL298W, strain CLA4, stronger effect = lower value 0.997 | S. cerevisiae deletion strains, locus YNL307C, strain MCK1, stronger effect = lower value 1 | S. cerevisiae deletion strains, locus YNL322C, strain KRE1 (second series), stronger effect = lower value 1.03 | S. cerevisiae deletion strains, locus YNR049C, strain mso1, stronger effect = lower value 1.01 | S. cerevisiae deletion strains, locus YNR052C, strain pop2, stronger effect = lower value 1.01 | S. cerevisiae deletion strains, locus YOL006C, strain TOP1, stronger effect = lower value 0.967 | S. cerevisiae deletion strains, locus YOL012C, strain htz1 0.591 | S. cerevisiae deletion strains, locus YOL147C, strain pex11, stronger effect = lower value 1 | S. cerevisiae deletion strains, locus YOR001W, strain rrp6, stronger effect = lower value 1.01 | S. cerevisiae deletion strains, locus YOR061W, strain CKA2, stronger effect = lower value 1.01 | S. cerevisiae deletion strains, locus YOR069W, strain VPS5, stronger effect = lower value 1.01 | S. cerevisiae deletion strains, locus YOR070C, strain gyp1, stronger effect = lower value 1.02 | S. cerevisiae deletion strains, locus YOR080W, strain dia2, stronger effect = lower value 1.03 | S. cerevisiae deletion strains, locus YOR083W, strain WHI5 (second series), stronger effect = lower value 0.997 | S. cerevisiae deletion strains, locus YOR083W, strain WHI5, stronger effect = lower value 0.993 | S. cerevisiae deletion strains, locus YOR106W, strain vam3, stronger effect = lower value 1.02 | S. cerevisiae deletion strains, locus YOR136W, strain idh2, stronger effect = lower value 0.991 | S. cerevisiae deletion strains, locus YOR144C, strain elg1, stronger effect = lower value 0.998 | S. cerevisiae deletion strains, locus YOR184W, strain ser1, stronger effect = lower value 0.993 | S. cerevisiae deletion strains, locus YOR231W, strain MKK1, stronger effect = lower value 0.967 | S. cerevisiae deletion strains, locus YOR265W, strain rbl2, stronger effect = lower value 1.02 | S. cerevisiae deletion strains, locus YOR270C, strain vph1, stronger effect = lower value 1.05 | S. cerevisiae deletion strains, locus YOR290C, strain snf2, stronger effect = lower value 1.02 | S. cerevisiae deletion strains, locus YOR316C, strain cot1, stronger effect = lower value 1.01 | S. cerevisiae deletion strains, locus YPL051W, strain arl3, stronger effect = lower value 1.03 | S. cerevisiae deletion strains, locus YPL078C, strain atp4, stronger effect = lower value 1.03 | S. cerevisiae deletion strains, locus YPL106C, strain sse1, stronger effect = lower value 0.984 | S. cerevisiae deletion strains, locus YPL240C, strain hsp82, stronger effect = lower value 1.01 | S. cerevisiae deletion strains, locus YPL241C, strain CIN2, stronger effect = lower value 1.01 | S. cerevisiae deletion strains, locus YPL256C, strain CLN2, stronger effect = lower value 0.954 | S. cerevisiae deletion strains, locus YPR119W, strain clb2, stronger effect = lower value 0.993 | S. cerevisiae deletion strains, locus YPR141C, strain kar3, stronger effect = lower value 0.99 | S. cerevisiae deletion strains, locus YPR163C, strain tif3, stronger effect = lower value 1 | S. cerevisiae deletion strains, locus YPR167C, strain met16, stronger effect = lower value 0.996 | S. cerevisiae deletion strains, strain wtn01, stronger effect = lower value 0.995 | S. cerevisiae strains, strain wild type, stronger effect = lower value 1
